G9a block: G9a (human) methyltransferase inhibition; G9a H3K9 monomethylation, AlphaScreen, 2 h; Potency, µM (top dose mostly 102 µM), actives largely listed as inhibitors; actives 8.8% (n = 350,000); AID 504332; further: nearly all actives have a fitted effect of over 75% in size
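Enzyme 20 nM + cpd, 15 min RT; add b-H3K9 pep 500 nM / SAM 20 uM; 2 h RT; anti-H3K9me1 Ab 0.5 ug/mL + SA donor / anti-rabbit acceptor beads 20 ug/mL each, 10 min; AlphaScreen read.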
HP1b chromo inh: inhibitors of HP1-beta chromodomain binding to methylated histone tails; AlphaScreen HP1-beta / biotin-H3K9me3 peptide binding; Potency, µM (top dose mostly 114 µM), most hits filed as inhibitors; AID 540317; actives 0.56% (n = 390,000); further: nearly all actives have a fitted effect of over 70% in size
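HP1-beta protein (50 nM final) preincubated 30 min at room temperature with biotinylated H3(1-18)K9me3 peptide (50 nM) in PBS pH 7.4, 0.01% Tween-20, then compound added for 30 min. AlphaScreen streptavidin donor/nickel chelate acceptor beads (10 ug/mL final), 30 min dark, luminescence read.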
BAZ2B block: blocks human BAZ2B. Q9UIF8. AlphaScreen BAZ2B-H3K14Ac peptide displacement. Potency, µM (doses to about 114 µM), usual class: inhibitors. actives 4.4% (n = 360,000). AID 504333; further: nearly all actives have a fitted effect of over 60% in size
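In this displacement format the biotinylated H3(5-23) peptide acetylated at Lys14 serves as ligand at 50 nM, with BAZ2B at 50 nM in PBS pH 7.4 containing 0.01% Tween-20. Donor and acceptor beads are 10 ug/mL final.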
L3MBTL1 inh: inhibitors of human L3MBTL1 | Q9Y468 | AlphaScreen L3MBTL1–H3K9me1 peptide binding | Potency, µM (titrated, usually from 57.1 µM), hits mostly inhibitors | actives 0.66% (n = 230,000) | AID 485360; further: nearly all actives have a fitted effect of over 60% in size
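Displacement of a biotinylated histone H3(1-15) peptide monomethylated at Lys9 (75 nM) from L3MBTL1 (50 nM) was measured by AlphaScreen after a 30 min room-temperature compound incubation; cefsulodin titration served as intraplate control.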
JMJD2A Tudor inh: inhibitors of human JMJD2A Tudor domain; O75164; AlphaScreen JMJD2A-Tudor / H3K4me3 peptide binding; Potency, µM (highest dose often 114 µM), hits mostly inhibitors; actives 4.4% (n = 390,000); AID 504339; further: nearly all actives have a fitted effect of over 50% in size
Sfp inh: Sfp phosphopantetheinyl transferase inhibition; Q9F4F7; Biochemical Sfp PPTase activity, qHTS; Potency, µM, usual class: inhibitors; actives 3.5% (n = 310,000); AID 1490;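 further: the enzyme is Sfp with the accession as filed and its product quenches rhodamine fluorescence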
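Fluorescence-quenching assay: 15 nM Sfp-PPTase preincubated 15 min at room temperature with compound, then 5 uM rhodamine-CoA and 12.5 uM BHQ-2-labelled YbbR peptide added. Fluorescence (ex 525/em 598 nm) read at start and after 30 min; difference gives rate.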
Hits are given with their value; - = inactive; ? = inconclusive; . = not tested or not shown; ! = a repeat was not active; [ ] = dose if it differs, or a comment. Only some compounds are listed: those with a hit (about 12% of all), similar ones and a draw of the others. The call rests on the fitted dose curve; in most records, active means well fitted curve in the direction sought with a large enough effect; inconclusive means small, poorly fitted or top-dose-only effect, or another doubt; inactive means no such curve, though single readings can be large; an effect the other way counts as inactive or inconclusive.

SMILES	G9a block	HP1b chromo inh	BAZ2B block	L3MBTL1 inh	JMJD2A Tudor inh	Sfp inh
CCN(CC)c1ccc(NC(=O)CCNC(=O)c2ccco2)cc1	7.9µM	-	?	-	?	-
COC(=O)CSc1nc(SC)nc2c1sc1nc(-c3ccco3)c3c(c12)CC(C)(C)OC3	.	-	.	.	-	.
Cc1cc(-c2ccc(N=Nc3ccc4c(S(=O)(=O)O)cc(S(=O)(=O)O)c(N)c4c3O)c(C)c2)ccc1N=Nc1ccc2c(S(=O)(=O)O)cc(S(=O)(=O)O)c(N)c2c1O	?	.	.	.	.	10µM!
CN(C(=O)COC(=O)CN1C(=O)c2ccccc2C1=O)c1c(N)n(Cc2ccccc2)c(=O)[nH]c1=O	?	-	-	-	-	.
O=c1[nH]c(=O)c2[nH]c(=O)[nH]c2[nH]1	-[12.7 µM]	.	.	.	.	-
CCC(=O)N(CC)C1=C(O)c2ccccc2C(=O)C1=O	1µM	?	45µM	-	5.6µM	11µM
O=C(c1ccc(NS(=O)(=O)c2ccc3[nH]c(=O)[nH]c3c2)cc1)N1CCCC(C(F)(F)F)C1 (stereo not given)	-	-	-	-	-	.
C/C(=N\NS(=O)(=O)c1ccccc1)c1ccc2c(c1)OCCO2	?	-	-	-	-	-
CCN(CC)C(=O)c1[nH]cnc1C(=O)N[C@@H](C)c1ccccc1	-[0.501 µM]	-	?	-	-	.
N[C@@H](Cc1cc(CP(=O)(O)O)cc(-c2ccccc2Cl)c1)C(=O)O	.	.	.	.	.	8.91µM
COc1ccc(/C=N/NC(=O)COc2cccc3ccccc23)c(C(=O)O)c1OC	14µM	-	?	-	-	-
S=C(N/N=C/c1ccc(Br)cc1)N1CCCCC1	-	-	7.9µM	?	?	-
O=C(c1ccco1)n1nc(-c2ccccc2)nc1NCc1ccco1	-[12.7 µM]	-	-	-	79.4µM	?
O=C1CC(/C=C/c2ccc([N+](=O)[O-])cc2)=Nc2ccccc2N1	.	-	?	-	-[11.4 µM]	22µM
CCCCn1c(CNC(=O)C23CC4CC(CC(C4)C2)C3)nnc1SCC(=O)Nc1ccccc1	-	-	?	.	-	.
CCCNC(C)C(=O)Nc1c(C)csc1C(=O)OC (stereo not given)	-	-	-	-	-	.
CC(C)(C)C(=O)/C(C#N)=C/c1cccs1	-	-	-	.	-	-
C=CCn1c(N)c(C(=O)NCc2ccco2)sc1=S	-	?	?	-	-	-
COc1ccc(N2C(=O)C(Cl)=C(Nc3ccccc3O)C2=O)cc1	3.5µM	28µM	?	.	45µM	45µM
O=C(CSc1nc2ccccc2c(=O)n1Cc1ccccc1)Nc1ccc(Br)cc1C(=O)O	?	-	50.1µM	.	-	-
CN1CCO/C1=C(\C(Cl)=C(Cl)Cl)[N+](=O)[O-]	20µM	-	50.1µM	-	56.2µM	-
Cc1noc(C)c1NC(=O)N(C)C[C@H]1Oc2ccc(NC(=O)Cn3cnnn3)cc2C(=O)N([C@H](C)CO)C[C@@H]1C	.	-	.	-	-	.
Cn1c(CSCc2ccc(Cl)c(Cl)c2)n[nH]c1=S	?	-	-	-	89.1µM	-
Cc1nc(C)c(/C(O)=C/c2nc3ccccc3oc2=O)s1	?	-	-	-	-	?
CN(C)CCCN(C(=O)c1ccc(S(=O)(=O)N(C)C2CCCCC2)cc1)c1nc2ccc(F)cc2s1	44.7µM	-	?	.	?	-
SMILES	G9a block	HP1b chromo inh	BAZ2B block	L3MBTL1 inh	JMJD2A Tudor inh	Sfp inh
COc1ccc(C(=O)Nc2nnc(-c3ccccc3)s2)cc1	.	-	-	-	-	-
Cc1cc(C(C)(C)C)cc(S(=O)(=O)Nc2ccc(O)c(C(=O)O)c2)c1C	?	-	-	.	-	89µM
CCCCCCCCNS(=O)(=O)CCNCc1ccco1	.	-	.	.	?	.
CC(C)n1cc2c(N)ncnc2n1	.	-	.	.	-	.
Cc1ccc(S(=O)(=O)c2nnn3c2nc(N(C)Cc2ccccc2)c2cc(Cl)ccc23)cc1C	-	-	-	.	-	.
COc1cc(C2c3sc(=O)[nH]c3SC3C4CCC(C4)C23)ccc1O (stereo not given)	13µM	?	?	-	?	-
O=C(COC(=O)Cn1[nH]c(=O)c2ccccc2c1=O)NNC(=O)c1ccc(Br)cc1	?	-	-	-	-	.
Nc1c(-c2nc(-c3ccncc3)no2)nnn1CC(=O)Nc1ccccc1	-	-	-	.	-	.
c1ccc(-c2nc(-c3ccco3)cs2)nc1	?	-	-	-	-	44.7µM
COC(=O)C1=C(C)N(Cc2ccccc2)C(=O)N[C@H]1c1cccc(C(F)(F)F)c1	-	-	-	.	?	-
CCCn1c(=O)n(C)c(=O)c2c(SCC(=O)NCc3ccco3)nc(C3CC3)nc21	-	-	-	.	79µM	-
Cn1c(CNS(=O)(=O)c2ccc(Br)cc2)n[nH]c1=S	22µM	-	-	-	7.9µM	-
COc1ccc(-c2nn3c(-c4ccccn4)nnc3s2)cc1OC	-	-	45µM	-	?	-
O=C(CN(Cc1ccccc1)C(=O)CNS(=O)(=O)c1ccccc1)NCc1ccco1	-	-	-	.	79µM	-
Cc1ccc(C)c(N2CCN(C(=O)C3CCN(C(=O)c4cc5sccc5n4C)CC3)CC2)c1	?	-	25.1µM	.	?	.
N#Cc1ccc(C(=O)NC2=NCCS2)cc1	39.8µM	-	?	.	-	-
O=C(NCc1cccs1)C1CC(=O)N(Cc2ccccc2)C1 (stereo not given)	.	-	.	-	-	.
COc1ccccc1C(=O)Nc1nnc(S(=O)(=O)N2CCCCC2)s1	-	-	-	.	-	-
Cc1ccc(S(=O)(=O)N2CCN(C(=O)CSc3ncn[nH]3)CC2)c(C)c1	?	-	-	-	-	.
O=C(O)c1ccccc1C(=O)NCc1ccc2c(c1)OCO2	-	?	-	.	31.6µM	-
O=C1[C@@H](Oc2ccccc2)[C@@H](c2ccncc2)N1c1ccncc1	.	-	.	-	-	.
O=C(COC(=O)c1c[nH]c(=O)[nH]c1=O)Nc1ccccc1F	?	-	-	-	?	71µM
CC(C)N(CCNS(=O)(=O)c1ccc(Cl)cc1)C(C)C	-	-	-	.	-	-
